Screening data deposited in PubChem BioAssay by National Center for Advancing Translational Sciences (NCATS).
The sample as a whole holds a higher share of hits than the screen did.
Methyltransferases: Primary Screen for Target Class Profiling of Small Molecule Inhibitors of Methyltransferases; purified enzyme, MTase-Glo SAH luminescence; stronger effect = lower value; calls only at 40 µM; hit rate 3.9% among 25,000; AID 1745853, 2022; call rule not given here
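Each enzyme was reacted with SAM and its substrate, with compounds tested once at 40 uM; SAH formed was read by MTase-Glo luminescence.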
Starred values were filed as active, the others as inactive; i = inactive; + = active, no number; ! = a repeat was not active. % is scaled to controls: 0 for no effect and ±100 for the full control effect.

SMILES	Methyltransferases
Cc1ccccc1CN1C(=O)c2nc3ccccc3n2CC1(C)C(=O)NC1CCCCC1 (configuration not stated)	i
O=C(NC1CCCC1)N1CCCC(C(=O)N2CCC(c3nc4ncccc4[nH]3)C2)C1 (configuration not stated)	i
CC(C)OCCCn1c(=O)c2ccccc2n2c(CCC(=O)Nc3ccc(F)c(F)c3)nnc12	i
CC1(C(=O)NCc2ccccc2)Cn2c(ccc2-c2ccco2)C(=O)N1c1ccc(F)cc1 (configuration not stated)	i
COc1cc([C@@H]2Oc3c(OC)cc(CCCO)cc3[C@@H]2CO[C@@H]2O[C@H](CO)[C@@H](O)[C@H](O)[C@H]2O)ccc1O	i
COc1ccccc1-c1nnc2n(Cc3ccccc3)c(=O)c3ccccc3n12	i
COc1ccc2cc3n(c2c1)CC(C)(C(=O)NC1CCCCCC1)N(CCN1CCOCC1)C3=O (configuration not stated)	i
CCOc1ccc(NC(=O)N2CCn3c(C)ccc3C2C(C)C)cc1 (configuration not stated)	i
Cc1cccc(CNC(=O)C2(C)Cn3cnc(C(=O)NCc4ccc(F)cc4)c3C(=O)N2C2CC2)c1 (configuration not stated)	i
Cc1ccc(-c2nnn3c2nc(NCCc2c[nH]c4ccccc24)c2ccccc23)cc1	i
CC12CCC3c4ccc(O)cc4CCC3C1CCC2OC1OC(C(=O)O)C(O)C(O)C1O (configuration not stated)	i
CC1(C(=O)NC2CCCCCC2)Cn2c(cc3sccc32)C(=O)N1Cc1ccco1 (configuration not stated)	i
Cc1ccc(Cn2c(=O)c3ccccc3n3c(=O)n(Cc4cccc(F)c4)nc23)cc1	i
N=C(N)c1ccc(OCCCCCOc2ccc(C(=N)N)cc2)cc1 (tested in a mixture with another compound)	+
O=C(O[C@H]1[C@H](Oc2ccc(O)cc2CO)O[C@H](CO)[C@@H](O)[C@@H]1O)c1ccccc1	i
CCCN1C(=O)c2cc(C(=O)N3CCCCC3)nn2CC1(C)C(=O)NC1CCCC1 (configuration not stated)	i
CCOC(=O)c1cccc(NS(=O)(=O)c2ccc3[nH]c(=O)[nH]c3c2)c1	i
O=C(O)c1cc(N(Cc2ccc(C3CCCCC3)cc2)C(=O)c2ccc(Oc3ccccc3)cc2)ccc1O	+
CC1=CC(=O)CC(C)(C)[C@H]1/C=C/C(CO)O[C@@H]1O[C@H](CO)[C@@H](O)[C@H](O)[C@H]1O (some centres not stated)	i
O=c1[nH]c2ccc(S(=O)(=O)Nc3cccc(F)c3)cc2[nH]1	i
Cc1ccc(C)c(C(=O)CSc2nnc3n(CC(C)C)c(=O)c4ccc(C(=O)NC(C)C)cc4n23)c1	i
CC1CCCCC1NC(=O)C1(C)Cn2c(ccc2-c2ccco2)C(=O)N1Cc1ccc(Cl)cc1 (configuration not stated)	i
CN(C)CCNC(=O)c1cc2n(n1)CC(C)(C(=O)NCc1ccccc1)N(C)C2=O (configuration not stated)	i
Cc1ccc(NC(=O)CCc2nnc3n(Cc4ccc(Cl)cc4)c(=O)c4ccccc4n23)cc1C	i
CC1(C(=O)NC2CCCCCC2)Cn2c(cc3sccc32)C(=O)N1CCCN1CCOCC1 (configuration not stated)	i
SMILES	Methyltransferases
OCCN1CCN(c2ccc(-c3nc(-c4cccc(C(F)(F)F)c4)no3)cn2)CC1	i
CC12CC(O)C(O)C=C1c1cc(O)cc(O)c1C(=O)O2 (configuration not stated)	i
Cc1ccccc1CN1C(=O)c2cc3sccc3n2CC1(C)C(=O)NC1CCCCCC1 (configuration not stated)	i
CC(C)N(CCCNC(=O)Nc1ccc(C(C)(C)C)cc1)C[C@H]1O[C@@H](n2cc(Br)c3c(N)ncnc32)[C@H](O)[C@@H]1O	+
CCOC(=O)c1cc2n(n1)CC(C)(C(=O)NCCC(C)C)N(c1ccc3c(c1)OCO3)C2=O (configuration not stated)	i
COCCN1C(=O)c2cc3sccc3n2CC1(C)C(=O)NC1CCCCCC1 (configuration not stated)	i
O=C(Cn1nc2n(Cc3ccccc3)c(=O)c3ccccc3n2c1=O)c1ccc(Br)cc1	i
COC(=O)N1CCN(Cc2cccc(NC(=O)Nc3ccc(C)nc3)c2F)CC1	i
Cn1cc(-c2cnn3c(N)c(Br)c(C4CCCNC4)nc23)cn1 (configuration not stated)	+
Cc1ncc(CCCN(C)C)cc1Nc1ncc2c(n1)-c1ccc(C(F)(F)F)cc1NC(=S)C2	+
C/C=C/c1ccc(O[C@@H]2O[C@H](CO)[C@@H](O)[C@H](O)[C@H]2O)c(OC)c1	i
CN(CC(=O)Nc1ccc(F)cc1F)S(=O)(=O)c1ccc2[nH]c3c(c2c1)CCCC3	i
COc1ccc(CN2C(=O)c3cc4occc4n3CC2(C)C(=O)NC2CCCCCC2)cc1 (configuration not stated)	i
CC(C)=CCC/C(C)=C/CO[C@@H]1O[C@H](CO)[C@@H](O)[C@H](O)[C@H]1O	i
CC1(C(=O)NC2CCCC2)Cn2cnc(C(=O)NCCc3ccc(Cl)cc3)c2C(=O)N1C1CC1 (configuration not stated)	i
CCc1ccccc1NC(=O)c1ncn2c1C(=O)N(C1CC1)C(C)(C(=O)NCc1ccc(OC)cc1)C2 (configuration not stated)	i
Cc1cc(C)c(NC(=O)N(Cc2ccc3c(c2)Cc2ccccc2-3)C2CCCCCC2)c(C)c1	+
CN(C)c1ccc(Nc2c3ccc(NC(=O)CCN4CCCC4)cc3nc3cc(NC(=O)CCN4CCCC4)ccc23)cc1	+
CC(C)NC(=O)N1Cc2c(sc3c2CCCC3)-n2cccc2C1c1ccc(Cl)cc1 (configuration not stated)	i
CN(C)c1ccc(C(=O)NC[C@H]2O[C@@H](CO)[C@@H](O)[C@H]2N(C)CCc2ccccc2)cc1	i
COCc1ncc(C)n1C1CCCN(C(=O)CCCc2ccccc2)C1 (configuration not stated)	i
Cc1ccc(Cn2c(=O)c3ccc(C(=O)NC(C)C)cc3n3c(=O)n(CC(=O)NC(C)C)nc23)cc1	i
CCCn1c(=O)c2ccc(Cl)cc2n2c(=O)n(Cc3ccccc3)nc12	i
Cc1ccc(Cn2c(=O)c3ccccc3n3c(CCC(=O)NCCc4ccc(Cl)cc4)nnc23)cc1	i
O=C(O)CC(CCc1ccccc1)OC1OC(CO)C(O)C(O)C1O (configuration not stated)	+
SMILES	Methyltransferases
COc1ccc(CNC(=O)c2sc(=S)n3c2[nH]c(=O)c2cc4c(cc23)OCO4)cc1	i
Cc1cccc(CCNC(=O)Cn2c(=O)oc3cc(S(=O)(=O)N4CCCC4)ccc32)c1	i
CCN1CCN(Cc2ccc(C(=O)Nc3ccc(C)c(Oc4ccc5c(c4)CC(=O)N5)c3)cc2C(F)(F)F)CC1	i
CC1=C(CCC(C)O[C@@H]2O[C@H](CO)[C@@H](O)[C@H](O)[C@H]2O)C(C)(C)CCC1=O (some centres not stated)	+
O=C(O[C@@H]1O[C@H](CO)[C@@H](O)[C@H](O)[C@H]1O)c1ccccc1	i
O=C(CCCc1nnc2n3nc(-c4ccccc4)nc3c3ccccc3n12)NCCN1CCCC1	+
CC(C)(Sc1ccc(CCN(CCCCC2CCCCC2)C(=O)NC2CCCCC2)cc1)C(=O)O	+!
